# The list is not random: actives were taken first. Their share in the collection is about 2.4%.
# D2 ag-1 – D2 dopamine receptor (human) agonism. P14416. HEK293 T-REx D2 cells, calcium flux agonist mode. activation, % at 2 µM. 340,000 tested, 0.53% active;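 active = activation over 3 SD above normal in the single-dose calcium agonist read, cut at about 30% in these data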; also: 0% is about no effect
# Target sequence (P14416 whole entry, looked up): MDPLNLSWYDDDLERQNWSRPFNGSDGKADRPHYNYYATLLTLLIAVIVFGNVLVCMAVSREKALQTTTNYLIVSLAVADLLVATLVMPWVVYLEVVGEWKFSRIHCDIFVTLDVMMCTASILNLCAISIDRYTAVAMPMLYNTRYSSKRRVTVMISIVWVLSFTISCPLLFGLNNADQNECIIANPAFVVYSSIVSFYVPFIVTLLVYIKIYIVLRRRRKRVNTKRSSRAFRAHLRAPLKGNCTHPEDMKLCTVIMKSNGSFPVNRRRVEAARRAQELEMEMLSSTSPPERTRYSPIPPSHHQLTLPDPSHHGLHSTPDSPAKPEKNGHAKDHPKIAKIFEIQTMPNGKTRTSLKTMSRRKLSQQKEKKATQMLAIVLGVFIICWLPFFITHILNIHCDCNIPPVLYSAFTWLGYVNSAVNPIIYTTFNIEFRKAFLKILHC
#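 In this primary screen, compounds producing a positive calcium signal within 180 s of addition to tetracycline-induced, force-coupled HEK293 Trex D2 cells are flagged; cells are dye-loaded with a no-wash calcium kit beforehand.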
# D2 PAM-1 – D2 dopamine receptor (human) potentiation; HEK293 T-REx D2, calcium flux, EC20 dopamine potentiation; potentiation, % at 10 µM; 340,000 tested, 0.34% active; P14416;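 active = potentiation over 3 SD above the plate norm, cut at about 30% in these data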; also: 0% is about no effect
#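 Cells plated with tetracycline inducer and held overnight at 30 C; calcium dye loaded 30–90 min at room temperature; baseline taken, compound added and read 180 s; EC20 dopamine then added and read 180 s.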
# D2 PAM-2 – positive allosteric modulators of human D2 dopamine receptor. DiscoveRx D2 beta-arrestin cells, luminescence, 90 min; 100% = 57 uM dopamine signal. potentiation, % (no concentration beside the values). AID 624464. 360,000 tested, 0.23% active; in the data active = potentiation above about 50%; inconclusive = mostly about 30% to 49%
#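 PathHunter D2 cells, attached overnight at 37 deg C, received compound in DMSO plus dopamine at EC20 (50 nM final) for 90 min at 37 deg C. Beta-arrestin recruitment was read as luminescence after 1 h with detection reagent at ambient temperature.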
# D2 antagonist – antagonists of human D2 dopamine receptor; P14416; HEK293 TREx D2 cells, calcium flux, dopamine EC80; inhibition, % at 10 µM; 340,000 tested, 2% active; AID 485344; in the data active = inhibition above about 30%; inactive = below that, where a call was filed; also: 0% is about no effect
#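 Calcium mobilization kinetics were recorded at 1 s intervals in tetracycline-induced HEK293 T-REx D2 cells, first for 180 s after compound addition and then 180 s after EC80 dopamine.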
# D2 ag-2 – activates the human D2 dopamine receptor; P14416; DiscoveRx PathHunter D2 beta-arrestin, luminescence, 90 min; 100% = 57 uM dopamine signal; activation, % (no concentration beside the values); 360,000 tested, 0.084% active; AID 624465; in the data active = activation above about 40%; inconclusive = between about 15% and that limit
#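 DiscoveRx PathHunter D2 beta-arrestin cells (2,100/well) attached overnight, then compound-stimulated 90 min at 37 C in HBSS/10 mM HEPES/0.1% Tween-20 buffer; beta-galactosidase complementation read by luminescence after 1 h at ambient temperature. Dopamine 57 uM final (EC100) as control.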
# An asterisk follows results filed as active; ? = inconclusive; . = not tested or not shown.
SMILES,D2 ag-1,D2 PAM-1,D2 PAM-2,D2 antagonist,D2 ag-2
C/C(=N\NC(=O)c1cccc(O)c1)c1ccc(NC(=O)Cc2ccccc2)cc1,-0.5,8.7,-36.3,-4.4,-2.0
Cc1ccccc1C(=O)O/N=C/c1c(N2CCOCC2)n(C)c2ccccc12,0.8,-5.9,179.6*,-6.4,?
O=C(N/N=C/c1cccnc1)c1cccc(Cl)c1,2.4,-3.0,-8.7,35.0*,1.4
CN(C(=O)CCS(=O)(=O)c1cc2c(cc1Cl)NC(=O)CO2)C1CCCCC1,-0.3,6.5,0.2,-2.0,-3.3
Nc1nc(SCc2ccccc2)c2ncn(CCO)c2n1,.,.,-26.5,.,0.9
O=C(CSc1ncccn1)NC(=O)c1ccccc1,0.5,34.0*,8.5,-10.5,-5.8
COc1ccc(-c2noc(CCC(=O)NCCCN3CCC(Cc4ccccc4)CC3)n2)cc1,.,.,-40.5,.,0.0
CSc1ccc(S(=O)(=O)N2CCC(C(=O)NCC3CCCO3)CC2)cc1 (stereo not given),-0.3,32.6*,-10.7,7.6,-2.3
Cc1ccc(-c2onc3ccc(C4(C)OCCO4)cc23)cc1,.,.,68.8*,.,12.7
CCSc1oc(-c2ccco2)nc1S(=O)(=O)c1ccc(C)cc1,-1.4,33.6*,-8.0,-2.2,-4.2
Cc1cc(-c2onc3ccc(Cl)cc23)ccc1O,-2.2,0.5,96.6*,1.1,?
Fc1ccc(N2CCN(Cc3cn[nH]c3-c3ccccc3)CC2)cc1,6.0,-14.5,-14.8,-4.2,0.9
Cn1c(=O)c(NC2CCCCC2)c2c3c(cccc31)C(=O)c1ccccc1-2,110.5*,-10.0,-1.3,59.6*,4.1
COc1cc(C)nc(SCC(N)=O)n1,2.9,.,16.4,32.5*,-1.6
COc1ccc2ccccc2c1/C=N/NC(=O)c1ccc([N+](=O)[O-])cc1,-1.5,-27.7,-15.6,70.5*,-1.4
C/C(=N\Nc1ncnc2sc(C)c(C)c12)c1ccccn1,46.4*,10.3,19.9,-18.8,-4.4
C[C@H]1CN(C2CCCCC2)C(=O)[C@@H]1CC(=O)Nc1ccccc1,.,.,.,.,-1.4
O=C(CSc1nc(O)c(Cc2ccccc2)c(=O)[nH]1)N1CCOCC1,14.5,-6.8,-0.7,1.3,-4.4
c1ccc(N=C(c2cccs2)N2CCOCC2)cc1,0.5,-14.3,-18.3,31.8*,-16.5
CCc1ccccc1NC(=O)Cn1c(=O)n(Cc2ccco2)c(=O)c2ccccc21,-0.4,-7.9,.,.,.
O=C(NCc1nc2ccccc2[nH]1)C1=C[C@H](C2CC2)C[C@H](OCc2ccc(CO)cc2)O1,0.8,2.2,-14.3,40.0*,-1.7
CCN1C(=O)CCCc2ccccc21,-0.1,6.3,-4.1,8.3,1.2
CCOCCCN(C)C1CCN(C(=O)c2oc3ccccc3c2NC(=O)COc2ccc(F)cc2)CC1,0.7,-26.1,-36.8,50.4*,-8.5
CCOC(=O)c1c(NC(=O)CC(C)C)sc(C(C)=O)c1C,1.1,36.8*,7.3,6.6,-2.4
COc1cc(CCC(=O)Nc2cccc(S(=O)(=O)N(C)C)c2)cc(OC)c1OC,0.2,5.4,-5.4,39.3*,-2.5
SMILES,D2 ag-1,D2 PAM-1,D2 PAM-2,D2 antagonist,D2 ag-2
Cc1cccc(NCc2ccc(N(C)C)cc2)n1,-0.5,32.7*,-6.2,-16.4,0.8
O=C(Nc1ccc(N2CCOCC2)cc1)c1ccc(Cl)c(S(=O)(=O)N2CCCCC2)c1,0.0,4.0,-6.9,-36.6,-2.7
CSc1ccc(S(=O)(=O)NCC(=O)OCC(=O)NCCc2ccccc2)cc1[N+](=O)[O-],-0.7,13.7,3.0,33.2*,2.4
Cc1ccc(-n2nc3c(N4CCCC(C(=O)NCc5ccc(Cl)cc5)C4)nnc(C)c3c2C)cc1 (stereo not given),-0.2,4.8,.,.,.
CC1CCCCC1NC(=O)CCNS(=O)(=O)c1cc(Br)cnc1N (stereo not given),0.1,2.8,-6.5,32.9*,1.2
Nc1[nH]n2c(=O)c3c(nc2c1N=Nc1ccccc1)CCCC3,-0.3,-4.6,-14.6,37.5*,-3.2
NS(=O)(=O)c1ccc(CCNC(=O)CCNS(=O)(=O)c2ccccc2C(F)(F)F)cc1,0.8,-3.1,-8.8,-13.6,-3.6
CS(=O)(=O)NC1CCN(Cc2ccccc2)CC1,-0.1,-6.1,-8.5,28.9,-1.2
O=[N+]([O-])c1nn(-c2cccc(Cl)c2)n(O)c1=NCc1cccnc1,-0.7,-0.2,59.0*,-0.2,?
O=C(CSc1ccccn1)Nc1cccc2ccccc12,-0.5,33.9*,11.4,14.4,1.2
Cc1ccc(S(=O)(=O)N2CCOCC2)cc1NC(=O)CNCc1ccc(Cl)cc1Cl,.,.,4.2,.,1.3
COc1ccccc1NC(=O)NCC1(N(C)C)CCCCC1,0.0,-17.2,-15.9,58.7*,-4.3
COc1ccc(C(=O)NCC2OCCc3ccccc32)cc1OC (stereo not given),1.4,-4.0,-7.8,3.9,-2.0
COc1ccc(-c2cn[nH]c2-c2ccc(OCc3ccc(F)cc3)cc2O)cc1OC,-1.1,-11.3,-9.6,44.7*,2.5
Cc1cc(=O)nc2c3ccccc3n(C(C)C(=O)Nc3c(F)c(F)c(F)c(F)c3F)n12 (stereo not given),0.3,3.7,0.5,44.9*,4.5
Cc1ccc(CN2CCC(c3nc4ccc(Cl)cc4[nH]3)CC2)cc1,-0.4,-15.3,-31.1,86.8*,-1.2
O=C(NC(=O)N1CCCCCC1)c1ccc(Cl)cc1,0.2,2.9,-5.3,31.7*,-0.5
CCOC(=O)c1ccc2[nH]c3c(c2c1)CN(C)CC3,0.2,0.9,-10.1,16.3,-3.6
NC(=O)C1CCN(S(=O)(=O)c2cccc(S(=O)(=O)N3CCCCC3)c2)CC1,1.2,8.4,5.4,70.4*,-0.4
COc1ccc(S(=O)(=O)NCCc2cn3ccsc3n2)cc1,1.1,-11.2,.,.,.
S=C(c1c[nH]c2ccc(Br)cc12)N1CCOCC1,3.5,-2.2,-3.8,38.3*,-0.1
COc1ccc(NC(=O)CN2C(=O)CCn3nc(-c4cccn4C)cc32)cc1Cl,0.7,4.0,.,.,.
CCc1ccc(OCCCSc2nc(-c3ccc(C(C)(C)C)cc3)nc3cc(=O)[nH]n23)cc1,-0.2,-7.3,.,.,.
CCN(CC)C(=O)CSc1nc(O)c(Cc2ccc(OC)cc2)c(=O)[nH]1,-0.5,14.5,-4.3,-25.3,-5.1
O=C(CSc1ccc2ccccc2c1)NCCc1ccc(O)c(O)c1,32.2*,-17.5,?,51.2*,100.0*
Cc1ccc(C(=O)C(C)OC(=O)CN2C(=O)NC3(CCCC3)C2=O)cc1 (stereo not given),-0.7,9.2,-20.5,-11.2,-2.2
COc1cc(NS(C)(=O)=O)cc(OC)c1OC,0.3,1.0,1.6,30.4*,2.5
CCCCn1c(S(=O)(=O)O)nc2ccccc21,-1.5,-4.0,2.1,33.1*,5.4

# Bioassay records (PubChem)
